The values that follow come from PubChem BioAssay AID1700 (The Scripps Research Institute Molecular Screening Center, 2009).

For orientation: inhibition means the change of the read-out against control, counted positive when it falls.

Hit rate of the full screen: of about 290,000 compounds, about 670 (0.23%) were called active. Shown is part of a subset that was picked to be rich in actives. Values without a mark were called inactive.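 How the source made its calls: active means inhibition above a per-plate limit of that plate's mean compound inhibition plus 3 SD (cut at about 60% in these data); inactive means the rest.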

A short description of this test: suppression of KLF5 promoter-driven luciferase – DLD-1 cells, luminescence, primary screen (AID 1700).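 Further: 0% = DMSO wells and 100% = LY294002 at 200 µM; higher means less KLF5 promoter-driven luciferase light.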 Conditions: DLD-1 KLF5 promoter-luciferase reporter, at 5 µM, hits give high values. For orientation: A reporter such as luciferase makes a cellular process visible.
`CCCCCCCCCCCCn1ccc(=N)cc1`: the inhibition was 75.9% (active). As for `O=C1NC(=O)C(CCc2ccccn2)(Cc2cccc(Cl)c2Cl)C(=O)N1c1ccc(Br)cc1` (stereo not given), the figure is -5.72%; as for `CCN(CC)c1ccc([N+](=O)[O-])c2cccnc12`, -21%; as for `COc1cc2nc(N3CCN(C(=O)[C@@H]4CCCO4)CC3)nc(N)c2cc1OC`, -16.5%. For `COc1ccc(N2C(=O)/C(=C/c3ccco3)C(=O)NC2=S)cc1`, the inhibition is -5.05%.
